Hits are enriched below; roughly 3.4% of the tested compounds scored in any of these assays.
Vif inh = HIV Vif self-association inhibitors, primary screen, imaging, HEK293T, single point | HEK293T cells, Vif self-association by quenched fluorescence, 24 h | inhibition, % at 7.49 µM | hit rate 0.35% among 340,000; in the data active = inhibition above about 50%, passing the limit was not always enough; inconclusive = no clear call, values can overlap the other calls; inactive = below about 31%
esBAF inh = Bmi1 luciferase reporter increase in mESCs, primary screen, esBAF inhibitor project, mouse ES cells, Bmi1 luciferase knock-in, single point; 24 h; 100% = twice the neutral-well signal; reporter increase, % at 12.5 µM; hit rate 2% among 350,000; AID 602393, 2012; in the data active = activation above about 40%; inconclusive = no clear call, values can overlap the other calls;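 note: 0% = median of the plate's neutral control wells and 100% = double that signal; a rise in the Bmi1 reporter signal indicates esBAF inhibition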
HSF-1 act = HSF-1 activators, primary screen, NIH3T3-HGL cells, MG132 stress, luminescence, single point; NIH3T3-HGL HSF-1 luciferase reporter, 8 h; 100% = twice DMSO control signal; activation, % at 9 µM; hit rate 1.7% among 300,000;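 active = mean replicate activation of at least 50% with a set share of replicates each reaching 50%; inconclusive = only one of those two conditions met; inactive = mean below 50% and too few replicates reaching it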;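 note: 0% = median of the neutral control wells and 100% = twice that signal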
HSF1 inh = HSF1 inhibitors in luciferase reporter cells, primary screen, cell-based, NIH3T3, luminescence; activity change, negative = inhibition, % at 7.5 µM (by protocol); hit rate 0.77% among 300,000; NIH3T3-HGL HSE-luciferase, MG132-induced, luminescence 8 h; stronger effect = lower value;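 active = more than half of replicate wells show activity change below -50%, luminescence cut by over half; inconclusive = some wells, but at most half, below -50%; inactive = no replicate well below -50%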;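 note: luciferase reports HSF-1 transcriptional activity via heat shock element; 0% = median of DMSO wells and -100% = zero luminescence signal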
Active calls of the source: *; u = inconclusive; x = no result given; + = active, no number; ! = not confirmed by another sample.

SMILES	Vif inh	esBAF inh	HSF-1 act	HSF1 inh
Cc1cc(Nc2ccc(Br)cc2)nc(-c2ccccc2O)n1	4	9	5	2
C[C@@H]1CN([C@@H](C)CO)C(=O)c2cc(C#Cc3ccccn3)cnc2O[C@H]1CN(C)C(=O)c1ccccn1	x	-2	x	x
CC(=O)Nc1ccc(SCC(=O)c2cc(C)n(-c3ccccc3F)c2C)cc1	-4	x	-71	-68*
COc1ccc(S(=O)(=O)N(C)C[C@H]2Oc3ccc(NC(=O)Cc4ccccc4)cc3CC(=O)N([C@@H](C)CO)C[C@H]2C)cc1	x	-2	x	x
CCOCCN1CCN(c2c(C)c(C)nc3cc(-c4cc(OC)cc(OC)c4)nn23)CC1	23	2	39	5
Cc1cc(C)c(S(=O)(=O)N2CCC(C(=O)NCc3ccco3)CC2)c(C)c1	4	0	54*	8
O=C(Oc1ccccc1/C=C\C(=O)c1cc2ccccc2o1)c1ccccc1	9	x	366*	289
CCCc1cc(C(=O)NCCc2ccccc2)no1	-1	50*	32	13
O=C(C[C@@H]1CC[C@H]2[C@@H](COC[C@H](O)CN2Cc2cc(F)cc(F)c2)O1)Nc1nccs1	x	5	x	x
Cc1ccc(C(NC(=O)/C=C\c2ccc3c(c2)OCO3)C(=O)Nc2ccc3c(c2)OCO3)cc1 (stereo unspecified)	-11	x	99*	39
CCC(=O)N1CC[C@@H]2[C@H]1c1cc(-c3cccc(F)c3)ccc1N(C)[C@@H]2CO	x	-6	x	x
CC(=O)N1CCC2(CC1)NC(=O)N(c1ccccc1)N2	-9	x	59*	21
Cc1cc(Nc2cccc(Cl)c2)c2ccccc2n1	-8	-10	16	-1
C[C@@H]1CN([C@@H](C)CO)C(=O)Cc2cc(NC(=O)C3CC3)ccc2O[C@H]1CN(C)S(=O)(=O)c1cccs1	x	-1	x	x
COC(=O)C[C@H]1C[C@@H]2c3cc(NC(=O)c4ccc5c(c4)OCO5)ccc3O[C@@H]2[C@H](CO)O1	x	1	x	x
O=C(Nc1ccccc1N1CCOCC1)c1ccc2c(c1)OCO2	-3	x	14	-4
COc1ccccc1N(/N=C1\Sc2ccccc2C1=O)C(C)=O	-14	x	-68	-68*
CC(C)CC(=O)N/C(N)=N/c1nc2ccccc2o1	15	75*	15	18
O=C(C[C@H]1C[C@@H]2c3cc(NC(=O)C4CCOCC4)ccc3O[C@@H]2[C@@H](CO)O1)NCCN1CCCCC1	x	2	x	x
CCN1CCN(C(=O)C2CCN(C(=O)c3cc4sccc4n3CC)CC2)CC1	13	0	-76	-70*
CN1CCN(c2nc(-c3ccc(C(C)(C)C)cc3)nc3ccccc23)CC1	-3	-53	-84	-80*
O=C(N/N=C/c1c[nH]c2ccccc12)c1cccs1	8	x	34	52
CC(CCc1ccccc1)NC(=O)c1cccc([N+](=O)[O-])c1 (stereo unspecified)	5	x	-66	-53*
CCn1ncc(C(=O)Nc2cccc(Cl)c2)c1C	-6	53*	62*	23
COc1ccc(NC(=O)c2ccc3ccccc3c2)cc1	-3	31	62*	11
SMILES	Vif inh	esBAF inh	HSF-1 act	HSF1 inh
COc1ccccc1NC(=O)C(=O)Nc1ccccn1	-2	35	59*	28
CCC(=O)Nc1ccc2c(c1)OC[C@H](C)N(C(=O)CN(C)C)C[C@H](C)[C@H](OC)CN(C)C2=O	x	-6	x	x
CCCNC(=O)N(C)C[C@H]1Oc2ncc(-c3ccc(C(=O)N(C)C)cc3)cc2C(=O)N([C@H](C)CO)C[C@H]1C	x	-1	x	x
CCOC(=O)CC(NC(=O)C1c2ccccc2Oc2ccccc21)c1ccccc1Cl (stereo unspecified)	4	x	102*	49
CCOC(=O)C1=C(N)OC2=C(C(=O)CC(C)(C)C2)C1c1ccccc1OCC#N (stereo unspecified)	-1	-9	-64	-57*
CCOc1ccc(CCNC(=O)c2ccc3ccccc3n2)cc1OCC	-9	57*	20	11
O=C(NC[C@@H]1[C@@H](c2ccccc2)[C@@H](CO)N1C(=O)Cc1cccnc1)C1CCC1	x	0	x	x
COc1cccc(-c2nnc3n2N=C(C(C)(C)C)CS3)c1	-7	-40	-66	-63*
Cc1ccc(Nc2cc(C)c3c(O)cccc3n2)cc1C	3	25	-57	-56*
Cc1c(C(=O)c2no[n+]([O-])c2C(=O)c2cnn(C)c2C)cnn1C	7	-60	-95	-94*
O=C(Nc1ccsc1C(=O)O)c1ccc(Cl)cc1	-7	61*	36	13
Fc1ccccc1CSCc1nc2ccccc2[nH]1	-7	64*	24	19
Cc1ccc(SC(CC(=O)c2ccc(F)cc2)C(=O)O)cc1 (stereo unspecified)	-2	-1	2	-1
Cc1ccc(S(=O)(=O)N[C@@H]2CC[C@H](CC(=O)N3CCC(Cc4ccccc4)CC3)O[C@@H]2CO)cc1	x	-15	x	x
O=[N+]([O-])c1ccc(/C=N/n2cnc3ccccc32)s1	-6	x	63*	37
N/C(=N\OC(=O)c1ccc2ccccc2c1)c1ccccc1Cl	1	65*	47	31
O=C(Nc1ccccc1[N+](=O)[O-])C1COc2ccccc2O1 (stereo unspecified)	-18	45*	42	23
NC(=O)NC(=O)COC(=O)/C=C/c1cccc(Br)c1	19	x	0	-8
O=C(NCCc1ccccc1)c1noc2c1CCc1ccccc1-2	2	9	52*	24
O=C1OC(/C=C/c2ccccc2)=NC/1=C/C=C/c1ccccc1	10	x	112*	82
CCNC(=O)C[C@H]1C=C[C@@H](NC(=O)C2CCC2)[C@@H](CO)O1	x	-9	x	x
Cc1cccn2c(=O)c(/C=C3\SC(=S)NC3=O)c(NCCCN3CCOCC3)nc12	83*	-8	-2	-2
COc1ccc(S(=O)(=O)N(C)C[C@@H]2Oc3ccc(NC(=O)CCC(F)(F)F)cc3C(=O)N([C@H](C)CO)C[C@H]2C)cc1	x	5	x	x
CCC(=O)N1[C@H](CO)[C@H](c2ccc(C3=CCCC3)cc2)[C@@H]1CNC(=O)CN(C)C	x	4	x	x
Cc1cc(C)nc(Nc2cccc(C(F)(F)F)c2)n1	-3	4	-2	-1
COc1ccc(NC2=Nc3ccccc3N3C2=Nc2c(c(C)nn2-c2ccc(C)cc2)C3c2cccnc2)cc1 (stereo unspecified)	11	5	-86	-81*
CCSc1nnc(NC(=O)c2cccc(OCc3c(C)noc3C)c2)s1	-38	4	13	3
COc1ccc(NC(=O)N(C)C[C@@H]2Oc3ccc(NC(=O)c4ccncc4)cc3C(=O)N([C@@H](C)CO)C[C@H]2C)cc1	x	5	x	x
CNc1nn(-c2cccc(Cl)c2)nc1N	-12	62*	19	-1
Cc1cccc2c1-c1sc(C(=O)Nc3nccs3)cc1CO2	0	47*	56*	30
